# Test results published in PubChem BioAssay AID1233 (SRMLSC, 2008).
# Measured potencies and affinities stand elsewhere. Unmarked numbers belong to inactive results.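 How the source made its calls: active means a dose-response curve fit returns a half-maximal inhibitory concentration, extrapolated values included; inactive means the fit returns no such concentration.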
# Target: HMG-CoA reductase [Enterococcus faecalis] (UniProt Q9FD70)
# Assay: inhibitors of E. faecalis class II HMGR, confirmation, biochemical, Enterococcus faecalis (AID 1233);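 further: 0% = full reaction carrier wells and 100% = background wells lacking mevalonate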
# Settings: purified E. faecalis HMGR, NADPH absorbance 340 nm kinetics; series mostly up to 100 µM; inhibition: at the top concentration
row,SMILES,inhibition
1,COC(=O)Cc1cc(=O)n2[nH]cnc2n1,-9.81%
2,Cc1ccsc1C=C1C(=O)c2ccccc2C1=O,-0.95%
3,O=C(O)c1cc(CN2CCOCC2)oc1-c1ccccc1,-1.88%
4,C=CCn1cnc2c(nnn2-c2ccc(Cl)cc2)c1=O,-3.27%
5,C=CCn1cnc2c(c1=O)c1nc3ccccc3nc1n2/N=C/c1cc(OC)c(OC)c(OC)c1,-0.47%
6,O=C(Cn1cc(C(=O)C(F)(F)F)c2ccccc21)N1CCOCC1,-7.22%
7,COC(=O)c1cc(NC(=O)CSc2nnc(N)s2)ccc1Cl,-0.91%
8,CCN(CC)S(=O)(=O)c1cccc(C(=O)N[C@H](C(=O)Nc2nc3ccccc3s2)C(C)C)c1,-9.14%
9,Cc1ccc(SC(=O)COc2ccc(C)c(C)c2)cc1,-1.62%
10,O=C(CSc1nnnn1-c1ccccc1)Nc1ccc(N2CCOCC2)c(Cl)c1,-8.15%
11,CC(Sc1nnc(-c2ccccc2)c(-c2ccccc2)n1)C(=O)Nc1ncc(Cl)cc1Cl (configuration not stated),2.62%
12,Cc1ccc(NC(=O)NC2CCCCC2)cc1S(=O)(=O)N1CCOCC1,1.4%
13,O=c1[nH]ncc2c3ccccc3n(Cc3cccc(Cl)c3)c12,-6.09%
14,O=C(Nc1cccnc1)c1ccc(COc2ccccc2Cl)o1,-0.17%
15,CCCC(=O)Nc1sc(C(=O)Nc2cccc(N)c2)c(C)c1C(=O)OC,-0.06%
16,COc1ccccc1C(=O)N/C(=C/c1ccc(Br)cc1)C(=O)NCC(=O)O,-3.29%
17,CC(C)(C)Cc1nnc(NS(=O)(=O)c2ccccc2)s1,-3.39%
18,COc1ccc(/C=C/C(=O)NCCNC(=O)c2ccccc2)cc1OC,0.2%
19,CCCCCCCCNC(=S)NCCN1CCCCC1,-6.35%

row,SMILES,inhibition
1,c1ccc(-c2nnc(SCc3nnc(-c4cccs4)o3)o2)cc1,-3.7%
2,O=C(COC(=O)CNC(=O)c1ccccc1F)Nc1ccc2c(c1)OCCO2,-0.28%
3,COc1ccc(-c2c(N)n[nH]c2C)cc1OC,-6.91%
4,CCOC(=O)c1nnn(-c2ccc(OC)cc2)c1N,-6.25%
5,Cc1[nH]nc2c1C(CCc1ccccc1)C(C#N)=C(N)O2 (configuration not stated),-4.55%
6,CC(C)c1ccc(NC(=O)COC(=O)/C=C/c2cccc(Br)c2)cc1,-6.09%
7,Cc1cc(=O)[nH]c(N/N=C/c2ccc(N(C)C)cc2)n1,-14.6%
8,CSc1nc(-c2ccc(C)cc2)nc(C(Cl)Cl)n1,-3.82%
9,CC(C)OC(=O)CC(NC(=O)OC(C)(C)C)c1ccccc1 (configuration not stated),1.43%
10,Cc1cc(N2CCN(c3nc(-c4ccc([N+](=O)[O-])cc4)cs3)CC2)c2ccccc2n1,-5.17%
11,O=C(NCCOc1ccccc1Cl)C(=O)c1c[nH]c2ccccc12,0.25%
12,CCOC(=O)c1c(-c2ccccc2)csc1NC(=S)N(CC)CC,5.86%
13,Cc1cccc(/C=N/NC(=O)c2cc(-c3cccnc3)nc3c2c(C)nn3-c2ccccc2)c1,-4.78%
14,CCCC(=O)NC(=S)Nc1ccc(Cl)cn1,-3.35%
15,COc1ccccc1N(CC(O)CN(c1ccccc1)S(C)(=O)=O)S(=O)(=O)c1ccccc1 (configuration not stated),0.06%
16,O=C(NCc1cccs1)c1cc2c(s1)CS(=O)(=O)C2,-3.82%
17,Cc1[nH][nH]c(=O)c1C(c1c(C)[nH][nH]c1=O)c1cn(Cc2ccc(Cl)c(Cl)c2)c2ccccc12,-7.14%
18,Cn1nc([N+](=O)[O-])nc1Sc1nnnn1-c1ccc(C(=O)O)cc1,-3.35%
